Experimental data as given in ChEMBL document CHEMBL2218924, “A broad activity screen in support of a chemogenomic map for kinase signalling research and drug discovery” (Biochem J, 2013).

Tests used:
[1] = molecular target: Calcium/calmodulin-dependent protein kinase type 1 (Homo sapiens) (UniProt Q14012); conditions: at 1 µM
[2] = molecular target: Calcium/calmodulin-dependent protein kinase type 1 (Homo sapiens) (UniProt Q14012); conditions: at 10 µM
[3] = molecular target: Calcium/calmodulin-dependent protein kinase type II subunit beta (Homo sapiens) (UniProt Q13554); conditions: at 1 µM
Calcium/calmodulin-dependent protein kinase type II subunit beta (Homo sapiens), sequence (Q13554 whole entry): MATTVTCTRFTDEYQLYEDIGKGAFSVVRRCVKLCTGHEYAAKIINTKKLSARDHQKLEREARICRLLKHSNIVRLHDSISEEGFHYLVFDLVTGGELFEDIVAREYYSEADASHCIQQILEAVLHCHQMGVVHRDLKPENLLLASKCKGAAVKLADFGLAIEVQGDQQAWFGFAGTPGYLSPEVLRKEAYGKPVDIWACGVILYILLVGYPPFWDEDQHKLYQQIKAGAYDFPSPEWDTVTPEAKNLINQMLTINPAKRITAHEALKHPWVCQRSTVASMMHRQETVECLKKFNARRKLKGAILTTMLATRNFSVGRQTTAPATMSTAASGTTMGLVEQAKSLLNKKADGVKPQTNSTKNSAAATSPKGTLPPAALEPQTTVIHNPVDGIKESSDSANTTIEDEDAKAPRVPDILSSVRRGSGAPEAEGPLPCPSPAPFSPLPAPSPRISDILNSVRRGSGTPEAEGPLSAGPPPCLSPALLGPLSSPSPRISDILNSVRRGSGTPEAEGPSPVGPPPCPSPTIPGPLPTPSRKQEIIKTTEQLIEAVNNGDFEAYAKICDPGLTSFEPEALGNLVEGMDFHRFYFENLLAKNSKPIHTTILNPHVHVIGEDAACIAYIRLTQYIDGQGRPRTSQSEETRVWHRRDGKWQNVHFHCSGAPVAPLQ

[4] = molecular target: Calcium/calmodulin-dependent protein kinase type II subunit beta (Homo sapiens) (UniProt Q13554); conditions: at 10 µM
[5] = molecular target: Calcium/calmodulin-dependent protein kinase type II subunit gamma (Homo sapiens) (UniProt Q13555); conditions: at 1 µM
Calcium/calmodulin-dependent protein kinase type II subunit gamma (Homo sapiens), sequence (Q13555 whole entry): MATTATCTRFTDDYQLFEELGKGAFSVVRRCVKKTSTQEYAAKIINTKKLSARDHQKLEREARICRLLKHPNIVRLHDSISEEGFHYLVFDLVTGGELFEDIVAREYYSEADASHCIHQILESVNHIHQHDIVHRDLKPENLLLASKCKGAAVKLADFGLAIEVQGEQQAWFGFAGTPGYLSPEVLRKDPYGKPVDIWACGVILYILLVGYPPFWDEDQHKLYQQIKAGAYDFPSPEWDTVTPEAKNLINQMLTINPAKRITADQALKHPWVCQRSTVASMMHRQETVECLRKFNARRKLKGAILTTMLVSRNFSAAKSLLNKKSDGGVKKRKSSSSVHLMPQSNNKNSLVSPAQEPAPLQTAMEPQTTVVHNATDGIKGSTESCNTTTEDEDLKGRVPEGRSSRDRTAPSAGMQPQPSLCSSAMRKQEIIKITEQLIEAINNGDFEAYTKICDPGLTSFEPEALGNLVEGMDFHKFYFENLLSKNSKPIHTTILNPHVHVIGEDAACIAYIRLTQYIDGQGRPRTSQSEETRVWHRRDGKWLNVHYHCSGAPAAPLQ

[6] = molecular target: Calcium/calmodulin-dependent protein kinase type II subunit gamma (Homo sapiens) (UniProt Q13555); conditions: at 10 µM
[7] = molecular target: Calcium/calmodulin-dependent protein kinase type II subunit delta (Homo sapiens) (UniProt Q13557); conditions: at 1 µM
Calcium/calmodulin-dependent protein kinase type II subunit delta (Homo sapiens), sequence (Q13557 whole entry): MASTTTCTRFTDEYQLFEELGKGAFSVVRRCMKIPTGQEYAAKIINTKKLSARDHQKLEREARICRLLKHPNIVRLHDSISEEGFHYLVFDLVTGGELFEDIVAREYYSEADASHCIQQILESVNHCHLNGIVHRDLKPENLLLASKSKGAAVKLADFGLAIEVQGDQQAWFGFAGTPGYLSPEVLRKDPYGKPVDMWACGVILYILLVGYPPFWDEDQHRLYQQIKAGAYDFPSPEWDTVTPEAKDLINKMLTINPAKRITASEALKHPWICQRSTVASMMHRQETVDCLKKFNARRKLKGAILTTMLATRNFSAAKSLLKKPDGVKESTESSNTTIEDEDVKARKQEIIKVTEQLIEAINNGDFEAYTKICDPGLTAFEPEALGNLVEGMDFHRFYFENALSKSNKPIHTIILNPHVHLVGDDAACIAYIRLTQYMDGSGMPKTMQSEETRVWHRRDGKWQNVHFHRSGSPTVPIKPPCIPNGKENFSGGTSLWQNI

[8] = molecular target: Calcium/calmodulin-dependent protein kinase type II subunit delta (Homo sapiens) (UniProt Q13557); conditions: at 10 µM
[9] = molecular target: T1, Calcium/calmodulin-dependent protein kinase type IV (Homo sapiens) (UniProt Q16566); conditions: at 1 µM
T1 sequence (whole entry): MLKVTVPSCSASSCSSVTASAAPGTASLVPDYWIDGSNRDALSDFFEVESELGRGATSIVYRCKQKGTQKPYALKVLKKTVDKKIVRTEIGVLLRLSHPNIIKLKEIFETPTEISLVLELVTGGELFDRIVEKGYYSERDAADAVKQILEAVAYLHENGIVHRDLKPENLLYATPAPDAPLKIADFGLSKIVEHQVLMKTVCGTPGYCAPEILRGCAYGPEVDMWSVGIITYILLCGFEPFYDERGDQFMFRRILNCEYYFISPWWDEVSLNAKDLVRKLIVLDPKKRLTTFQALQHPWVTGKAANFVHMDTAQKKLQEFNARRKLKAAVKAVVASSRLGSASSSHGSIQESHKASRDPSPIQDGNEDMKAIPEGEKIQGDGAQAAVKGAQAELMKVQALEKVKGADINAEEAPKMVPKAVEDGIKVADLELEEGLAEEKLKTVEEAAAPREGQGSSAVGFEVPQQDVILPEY

[10] = molecular target: T1, Calcium/calmodulin-dependent protein kinase type IV (Homo sapiens); conditions: at 10 µM

Calcium/calmodulin-dependent protein kinase type 1 (Homo sapiens), sequence (Q14012 whole entry, looked up): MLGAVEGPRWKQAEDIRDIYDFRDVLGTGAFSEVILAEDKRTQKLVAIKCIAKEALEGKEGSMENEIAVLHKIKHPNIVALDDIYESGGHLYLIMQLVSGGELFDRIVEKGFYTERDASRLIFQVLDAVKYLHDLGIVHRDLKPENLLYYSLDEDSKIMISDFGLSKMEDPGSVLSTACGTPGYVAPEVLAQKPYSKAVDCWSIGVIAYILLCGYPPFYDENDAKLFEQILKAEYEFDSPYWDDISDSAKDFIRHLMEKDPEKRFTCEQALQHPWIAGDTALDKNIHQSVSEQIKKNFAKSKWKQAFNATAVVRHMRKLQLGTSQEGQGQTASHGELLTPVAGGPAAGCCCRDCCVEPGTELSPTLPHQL

Structure (SMILES) | residual activity [1] [%] | residual activity [2] [%] | residual activity [3] [%] | residual activity [4] [%] | residual activity [5] [%] | residual activity [6] [%] | residual activity [7] [%] | residual activity [8] [%] | residual activity [9] [%] | residual activity [10] [%]
COc1ccc2c(c1)c(C1=C(c3c[nH]c4ccccc34)C(=O)NC1=O)cn2CCCN(C)C | 96 | 45 | 80 | 28 | 62 | 10 | 42 | 8 | 105 | 61
Nc1ncnc2[nH]nc(Nc3ccc(F)cc3)c12 | 91 | 72 | 67 | 20 |  | 30 | 77 | 26 | 100 | 104
O=C1NC(=O)c2c1c1c3ccccc3[nH]c1n1cncc21 | 61 | 36 | 22 | 14 | 15 | 7 | 12 | 6 | 61 | 62
CCN(CC)CCNC(=O)c1c(C)[nH]c(/C=C2\C(=O)Nc3ccc(Cl)cc32)c1C | 51 | -2 | 8 | 1 | 3 | 0 | 3 | 1 |  | 
CC(C)c1nn(-c2c(Cl)cccc2Cl)c2nc(Cc3ccc(OCCO)cc3)[nH]c(=O)c12 | 90 | 91 | 91 | 59 | 95 | 60 | 94 | 67 |  | 82
COc1cc2ncnc(Nc3cccc(Cl)c3)c2cc1OC | 108 | 62 |  | 60 | 45 | 5 | 60 | 18 |  | 
O=C(c1ccccc1)c1ccc(N2CCOCC2)cc1O | 95 | 98 |  | 71 |  | 78 | 100 | 76 | 111 | 
COc1cc2nccc(Oc3ccc(NC(=O)Nc4cc(C)on4)c(Cl)c3)c2cc1OC | 105 | 41 | 97 | 69 | 108 | 70 | 102 |  | 123 | 54
NC(=O)Nc1sc(-c2ccc(F)cc2)cc1C(N)=O | 74 | 18 | 86 | 40 | 82 | 32 | 83 | 31 |  | 72
CC(C)(C)c1nc2c3ccc(F)cc3c3c(=O)[nH]ccc3c2[nH]1 | 60 | 9 |  | 33 | 21 | 3 | 24 | 11 | 1 | 0
O=C(O)/C=C/c1cc(Br)c(Br)c(Br)c1Br | 102 | 74 | 78 | 39 | 98 | 31 | 83 | 26 | 94 | 80
CCCCc1c(-c2ccc(OC)cc2)[nH]c2nccnc12 | 109 | 86 | 82 | 84 | 64 | 26 | 73 | 42 | 112 | 
O=C1Cc2c([nH]c3ccc(Br)cc23)-c2ccccc2N1 | 94 | 74 | 81 | 57 |  |  | 58 | 16 |  | 
Nc1ncnc2c1c(-c1ccc(Oc3ccccc3)cc1)cn2C1CCCC1 | 95 | 29 | 83 | 57 |  | 72 | 98 | 68 | 112 | 85
Nc1ncnc2c1cnn2-c1ccccc1 | 99 | 69 |  | 35 | 91 | 51 | 98 | 63 | 125 | 92
O=C(NC(NC(=S)Nc1ccc(F)c([N+](=O)[O-])c1)C(Cl)(Cl)Cl)C(c1ccccc1)c1ccccc1 (stereo unspecified) | 99 | 91 | 91 | 72 | 99 | 89 | 99 | 82 |  | 
O=C(CCCc1ccc(-c2ccccc2F)cc1)Nc1ccc(O)cc1 | 92 | 73 | 100 | 89 | 106 | 75 | 109 | 78 | 104 | 
CC(C)(C)n1nc(Cc2cccc3ccccc23)c2c(N)ncnc21 | 105 | 88 | 89 | 68 | 106 | 78 | 106 | 78 | 122 | 74
Cn1c2ccccc2c2c3c(c4c5ccccc5n(CCC#N)c4c21)CNC3=O | 80 | 32 | 11 | 10 | 2 | -5 | 1 | 1 | 100 | 58
O=c1cc(N2CCNCC2)oc2c(-c3ccccc3)cccc12 | 105 | 80 | 91 | 84 | 104 | 88 | 101 | 77 |  | 87
NCCNc1ncc(C(N)=O)c(Nc2cccc(C(F)(F)F)c2)n1 | 20 | -5 | 73 | 23 | 55 | 3 | 51 | 9 | 114 | 72

Structure (SMILES) | residual activity [1] [%] | residual activity [2] [%] | residual activity [3] [%] | residual activity [4] [%] | residual activity [5] [%] | residual activity [6] [%] | residual activity [7] [%] | residual activity [8] [%] | residual activity [9] [%] | residual activity [10] [%]
Nc1n[nH]c2nc3ccccc3nc12 | 87 | 68 | 75 | 16 | 86 | 28 | 86 | 36 | 121 | 87
O=C1NC(=O)C(c2cn(CCCO)c3ncccc23)=C1c1cnccn1 | 93 | 97 | 75 | 70 | 88 | 74 | 80 | 64 |  | 
COc1ccc(-c2cnc3c(-c4ccsc4)cnn3c2)cc1 | 88 | 80 | 93 | 89 | 71 | 79 | 80 | 87 |  | 
O=C1Nc2ccc(Cl)cc2/C1=C/c1cc(Cl)c(O)c(Cl)c1 | 96 | 63 | 69 | 23 | 62 | 10 | 69 | 10 |  | 
Cn1sc(=O)n(Cc2ccccc2)c1=O | 75 | 67 | 92 | 83 |  |  | 98 | 90 | 73 | 51
c1ccc(-c2cnc(Nc3ccc(OCCN4CCCC4)cc3)s2)cc1 | 101 | 41 | 48 | 7 | 19 | -1 | 22 | 4 |  | 
CC(C)N(CCC(=O)c1ccc2ccccc2c1)Cc1ccccc1 | 100 | 80 | 88 | 84 |  |  |  |  |  | 
O=C1NC(=O)C(c2cn(CCCn3ccnc3)c3ccccc23)=C1Nc1ccccc1 | 106 | 53 | 77 | 45 |  |  | 77 | 23 | 106 | 74
O=c1cc(N2CCOCC2)oc2c1ccc1ccccc12 | 104 | 72 | 103 | 72 | 104 | 81 | 99 | 75 |  | 103
O=C(Nc1nc2ccccc2n1CCN1CCOCC1)c1cccc([N+](=O)[O-])c1 |  |  | 83 | 83 |  | 76 | 103 | 85 | 115 | 53
COc1ccc(CNC(=O)Nc2ncc([N+](=O)[O-])s2)cc1 |  | 72 |  |  |  |  |  |  |  | 
COc1cc2c(cc1OC)-c1n[nH]c(Nc3cccc(F)c3)c1C2 |  |  |  | 56 | 99 | 60 |  |  |  | 
Nc1nccc(-c2c(-c3ccc(F)cc3)ncn2C2CCNCC2)n1 |  |  |  | 55 |  | 62 | 100 | 56 |  | 
CSc1nc(-c2ccc(F)cc2)c(-c2ccnc(NC(C)c3ccccc3)c2)[nH]1 (stereo unspecified) |  | 87 |  | 75 | 98 | 83 | 102 | 83 |  | 92
CCCCc1c(-c2ccc(O)cc2)[nH]c2nccnc12 |  | 71 | 77 | 51 |  |  | 62 | 22 |  | 
CCOc1nc(NC(=O)Cc2cc(OC)ccc2OC)cc(N)c1C#N |  | 78 |  |  |  |  |  |  |  | 
Oc1cccc(-c2nc(N3CCOCC3)c3oc4ncccc4c3n2)c1 |  |  |  | 90 | 98 | 66 |  |  |  | 75
N#Cc1c(NC(=O)c2cccc3ccccc23)sc2c1CCCC2 |  |  | 94 | 81 |  | 97 |  | 88 |  | 87
O=C(c1cc2cc(O)ccc2[nH]1)c1cc2cc(O)ccc2[nH]1 |  | 37 | 53 | 14 | 30 | 2 | 23 | 4 | 114 | 76
O=S(=O)(NCCNC/C=C/c1ccc(Br)cc1)c1cccc2cnccc12 |  |  | 76 | 29 | 100 | 41 |  | 35 |  | 
CC(C)[C@H](CO)Nc1nc(Nc2cc(N)cc(Cl)c2)c2ncn(C(C)C)c2n1 |  |  | 92 | 58 | 76 | 20 | 80 | 24 | 96 | 33

Structure (SMILES) | residual activity [1] [%] | residual activity [2] [%] | residual activity [3] [%] | residual activity [4] [%] | residual activity [5] [%] | residual activity [6] [%] | residual activity [7] [%] | residual activity [8] [%] | residual activity [9] [%] | residual activity [10] [%]
O=C1Nc2ccccc2/C1=C\c1c(Cl)[nH]c2ccccc12 |  | 51 |  | 25 |  | 39 | 87 | 34 |  | 
N#C/C(=C1/Nc2ccccc2S1)c1ccnc(NCCc2cccnc2)n1 |  |  |  | 25 | 80 | 21 | 83 | 24 | 88 | 34
O=C1NC(=O)C(c2c[nH]c3ccccc23)=C1c1c[nH]c2ccccc12 |  | 57 | 68 | 13 | 40 | 4 | 28 | 4 | 100 | 54
CN(C)S(=O)(=O)c1ccc2c(c1)/C(=C/c1cc3c([nH]1)CCCC3)C(=O)N2 |  | 94 | 71 | 59 | 17 | 12 | 18 | 13 | 89 | 98
Cc1cc(C)c(/C=C2\C(=O)Nc3ccccc32)[nH]1 |  |  |  |  | 32 | -1 | 38 | 9 | 104 | 60
O=C1C(Cl)=C(N2C(=O)CCC2=O)C(=O)c2ccccc21 |  | 78 | 90 | 86 |  |  | 97 | 99 |  | 10
COc1ccc(COc2ccc(Cc3cnc(N)nc3N)cc2OC)cc1 |  | 76 |  |  |  |  |  |  | 130 | 
N#C/C(=C\c1ccc(O)c(O)c1)C(=O)NCc1ccccc1 |  | 87 |  | 89 |  |  |  |  | 121 | 84
CCN1/C(=C/C(C)=O)Sc2ccc(OC)cc21 |  |  |  | 70 |  |  |  |  |  | 
CN([C@@H](Cc1ccc(OS(=O)(=O)c2cccc3cnccc23)cc1)C(=O)N1CCN(c2ccccc2)CC1)S(=O)(=O)c1cccc2cnccc12 |  |  | 100 | 78 |  |  | 99 |  |  | 
Fc1ccc(-c2nc3n(c2-c2ccncc2)CCS3)cc1 |  |  | 100 | 95 |  |  |  |  |  | 
NC(=O)c1ccc(-c2nc(-c3ccc4c(c3)OCCO4)c(-c3ccccn3)[nH]2)cc1 | 91 | 73 |  | 88 |  |  | 100 | 98 |  | 
CCCC(=O)Oc1ccc2[nH]c(C(=O)c3cc4ccccc4[nH]3)cc2c1 |  | 89 | 86 | 85 | 99 | 102 |  | 83 |  | 53
COc1cc2nccc(Oc3ccc(NC(=S)NC(=O)c4ccccc4C)cc3)c2cc1OC |  | 75 | 79 | 66 |  |  |  | 85 | 121 | 84
O=c1cc(N2CCOCC2)oc2c(-c3ccccc3)cccc12 |  | 55 |  | 79 |  |  |  |  |  | 
CCOC(=O)c1c(C)[nH]c(/C=C2\C(=O)Nc3ccccc32)c1C |  | 77 | 98 | 93 | 77 | 48 | 79 | 59 |  | 
COc1ccc(Cl)cc1NC(=O)Nc1cc(C)nc2ccccc12 |  |  | 88 | 72 |  |  |  |  |  | 
Nc1nc(Nc2ccc(S(N)(=O)=O)cc2)nn1C(=O)c1c(F)cccc1F |  | 60 |  | 43 | 73 | 19 | 75 | 31 |  | 64
O=C1Cc2c([nH]c3ccc([N+](=O)[O-])cc23)-c2ccccc2N1 |  |  | 61 | 76 | 24 |  | 32 | 20 |  | 
